# Bioassay records deposited in PubChem BioAssay by National Center for Advancing Translational Sciences (NCATS).
# Most compounds without a hit are left out; they make up all but 6.1% or so of the library.
# D1 antagonist – human D1 dopamine receptor antagonism; P21728; HEK293 TREx D1 cells, calcium flux, dopamine EC80; active compounds read low; activity change, negative = inhibition, % at 10 µM; actives 3.2% (n = 360,000); AID 504652; in the data active means activity change below about -30%; further: on the % scale 0 is the no-effect control and ±100 the full control effect
#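 After overnight tetracycline induction at 30 C, force-coupled D1 HEK293 cells took up a no-wash calcium dye at room temperature. Compounds were added and monitored 180 s, and the response to EC80 dopamine was then recorded.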
# D1 ag – agonists of human D1 dopamine receptor; P21728; HEK293 T-REx D1 cells, calcium flux, agonist mode; activation, % at 2 µM; actives 1% (n = 360,000); AID 504660; in the data active means activation above about 30%; further: 0% is about no effect
#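 Inducible HEK293 T-REx D1 cells, force-coupled to calcium signalling, were plated at 4000 cells/well with tetracycline and held overnight at 30 C. After no-wash calcium dye loading, compound-evoked calcium rise over 180 s flagged agonists.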
# D3 antag – antagonists of human D3 dopamine receptor. D3R cells, DiscoveRx beta-arrestin luminescence, antagonist mode; active compounds read low. P35462. max response, negative = inhibition, %. actives 2.5% (n = 360,000). AID 652054; in the data active means max response below about -50%; further: on the % scale 0 is the no-effect control and ±100 the full control effect
# Target sequence (P35462 whole entry, looked up): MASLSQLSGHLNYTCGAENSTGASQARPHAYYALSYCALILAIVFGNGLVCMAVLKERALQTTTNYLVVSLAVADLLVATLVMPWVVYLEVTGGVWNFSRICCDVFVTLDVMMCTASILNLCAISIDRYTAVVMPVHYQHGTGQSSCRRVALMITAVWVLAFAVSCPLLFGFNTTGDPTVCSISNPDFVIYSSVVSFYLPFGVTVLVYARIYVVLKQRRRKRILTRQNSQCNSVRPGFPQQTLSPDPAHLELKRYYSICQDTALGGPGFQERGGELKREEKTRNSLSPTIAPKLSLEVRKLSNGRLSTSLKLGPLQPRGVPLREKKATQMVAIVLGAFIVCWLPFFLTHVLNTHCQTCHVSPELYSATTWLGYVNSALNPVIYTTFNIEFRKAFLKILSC
#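 Cells plated overnight at 1500 cells/well, then exposed to library compounds with dopamine controls for 90 minutes at 37 degrees C. DiscoveRx reagent added for 30–60 minutes at room temperature; luminescence read, quantitative HTS format.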
# D1 PAM – human D1 dopamine receptor positive modulation. P21728. HEK293 TREx D1 cells, calcium flux, dopamine EC20 potentiation. potentiation, % at 10 µM. actives 0.036% (n = 360,000); in the data active means potentiation above about 30%; further: 0% is about no effect
# D3 ag – D3 dopamine receptor (human) agonism; P35462; D3R DiscoveRx beta-arrestin cells, luminescence, 90 min; max activation, %; actives 0.58% (n = 410,000); AID 652048; in the data active means max activation above about 30%; further: 0% is about no effect
#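 Agonist mode: compounds and dopamine controls were applied to plated cells for 90 min at 37 degrees C after an overnight attachment at 1500 cells/well. Luminescent read-out followed 30 - 60 minutes at room temperature with DiscoveRx detection reagent.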
# Starred values were filed as active, the others as inactive; ? = inconclusive; / = no result given; ! = a repeat was not active.
SMILES,D1 antagonist,D1 ag,D3 antag,D1 PAM,D3 ag
NNc1nc2c(-c3cccc(C(F)(F)F)c3)nnn2c2ccccc12,-10,4,36,0,32*
COc1cc(NC(=O)Cc2ccccc2)cc(OC)c1,1,4,13,-2,3
CCOC(=O)[C@]12CCC=C1N(Cc1ccc3c(c1)OCO3)C(=O)[C@H](CC(=O)NCC13CC4CC(CC(C4)C1)C3)C2,/,/,-9,/,-13
Cc1ccc(CSc2cc(C)[nH]c(=O)n2)cc1,-7,-1,-19,0,4
Cc1ccc(CNC(=O)c2nc(S(=O)(=O)Cc3ccc(C)cc3)ncc2Cl)cc1,-26,1,/,-2,-19
CCOC(=O)c1ccc(NC(=S)N2CCSC2c2c(F)cc(F)cc2F)cc1 (centres undefined),7,3,4,1,-3
CCc1ccc(S(=O)(=O)c2nnn3c2nc(NC2CCCC2)c2sccc23)cc1,-32*,4,/,-6,4
CC(C)N=C(NC#N)SCc1ccccc1F,-49*,2,27,-3,-1
Nc1c(C(=O)Nc2ccccc2)sc2nc3c(c(-c4ccco4)c12)CCC3,4,2,-60*,0,7
C/C(=N/NC(=O)CNC(=O)c1ccccn1)c1cccc([N+](=O)[O-])c1,7,0,12,1,-5
CCN(CC)S(=O)(=O)c1ccc2c(c1)nc(SCC(=O)N1CCOCC1)n2-c1ccccc1OC,6,0,-6,-1,2
COc1ccc(C(C[N+](=O)[O-])C2(c3ccc(OC)c(OC)c3)C(=O)c3ccccc3C2=O)cc1 (centres undefined),-2,4,-82*,13,-19
CCOC1(OCC)N=C(N)C2(C#N)C(c3cccc(C)c3)C12C#N (centres undefined),-82*,0,-21,-2,5
CCc1ccc(/C=C2\SC(=S)N(CCC(=O)NCCCN3CCOCC3)C2=O)cc1,-37*,17,10,-14,1
CCOc1cc(C)c(C(C)C)cc1S(=O)(=O)N1CC(C)OC(C)C1 (centres undefined),3,2,11,-1,-1
CCN(CC)CCC(c1ccc(N(C)C)cc1)c1c(O)cc(OC)cc1OC (centres undefined),-6,8,-20,3,-4
COc1ccc(-n2ncc(C(C)NS(=O)(=O)c3cc(C)sc3C)c2C)cc1 (centres undefined),/,/,0,/,-8
Cc1cc(NC(=O)CSCC(=O)Nc2ccccc2Oc2ccccc2)no1,-37*,3,7,2,-7
O=[N+]([O-])c1ccc(N=Nc2ccc(O)c3ccccc23)cc1,/,/,-71*,/,-14
Cc1cc(C(=O)N2CCCC(N3CCN(c4cccc(C(F)(F)F)c4)CC3)C2)n[nH]1 (centres undefined),-50*,3,0,0,-3
Cc1nc2ccccn2c(=O)c1CCN1CCC(C(=O)c2ccc(F)cc2)CC1,-34*,1,-112*,-6,-95
C[C@@H]1[C@@H](Sc2ccccc2)CC(=O)O[C@@H]1c1ccc(-c2ccccc2)cc1,/,/,4,/,12
CC(C)Oc1ccc(/C=C/C(=O)NCC2COc3ccccc3O2)cc1 (centres undefined),-91*,7,3,-1,-11
O=C(CCCN=C1NS(=O)(=O)c2ccccc21)OCC(=O)c1ccccc1,-30*,17,9,-4,5
O=C(CCc1ccc(S(=O)(=O)NCCc2ccccc2)cc1)N1CCN(Cc2ccc3c(c2)OCO3)CC1,-6,6,/,-1,/
SMILES,D1 antagonist,D1 ag,D3 antag,D1 PAM,D3 ag
CN1C(=O)C2CCCCN2c2ccc(C(=O)NCc3ccccc3Br)cc21 (centres undefined),-7,0,/,-1,-15
COc1ccc(Cl)cc1NC(=O)c1cccc(-n2cnnn2)c1,-2,2,2,-1,-7
CCn1c(-c2ccc(S(=O)(=O)N3CCOCC3)cc2)csc1=Nc1ccc(C)c(Cl)c1,-37*,1,/,-4,-11
Cc1ccc2nc3n(c(=O)c2c1)CCCCC3,7,1,-11,3,3
COc1ccc(-c2cc(C(F)(F)F)n3nc(C(=O)Nc4ccccc4SC)cc3n2)cc1OC,-11,3,/,-7,-4
O=C(C1CCN(S(=O)(=O)Cc2ccccc2)CC1)N1CCN(c2ncccn2)CC1,7,2,8,0,0
Oc1ccc(-c2csc(Nc3ccccn3)n2)cc1,-79*,2,-2,-20,-4
COc1ccc(NC(=O)c2cccc3c(-c4ccc(OC)cc4C)coc23)cc1,/,/,67,/,12
CCOc1ccc(C(=O)CN2CCN(S(=O)(=O)c3ccc(Cl)cc3)CC2)cc1,-14,0,-57*,7,-8
Cc1csc(NC(=O)CSc2nnc(-c3ccoc3C)o2)n1,-6,9,9,-5,-1
Cc1ccccc1NC(=O)CCC(=O)N/N=C/c1cc([N+](=O)[O-])ccc1O,6,0,-58*,-4,-14
Cc1cc(NC(=O)c2ccccc2)n(C(C)(C)C)n1,-33*,0,10,-3,2
O=C1CC(c2ccco2)CC(O)=C1C=Nc1ccccc1-c1ccccc1 (centres undefined),-12,2,-105*,-5,-14
COCCn1c(-c2ccc(Br)cc2)csc1=Nc1cccnc1,-34*,4,7,-7,2
COc1cccc(OCc2nnc(-c3cccs3)o2)c1,-32*,2,/,2,/
Cc1nc2nncn2c(NCc2ccc(Cl)cc2)c1C,-34*,3,/,-2,4
O=C(NCc1ccccc1)c1onc(CSc2ccccc2)c1C(=O)NCC1CC1,-51*,46*,-8,-2,-17
O=C1CCC([N+](=O)[O-])C(c2ccccc2F)N1 (centres undefined),-3,2,1,-6,-5
O=C(O)CCC(=O)N1CCN(c2nc(-c3ccccc3Cl)c3cc(Br)ccc3n2)CC1,-5,66*,?,2,1
COc1ccc(CNC(=O)C2CCN(C(=O)c3ccc(-c4ccccc4)cc3)CC2)cc1,-5,2,-12,1,1
O=C1C(Cc2ccccc2)Nc2ncnc(N3CCN(c4ccccc4)CC3)c2N1Cc1ccccc1 (centres undefined),9,5,-15,1,-29
CCN(C(=O)CSc1nc2ccccc2n1Cc1ccccc1C#N)c1ccccc1,-3,6,/,-1,-19
Cc1ccc(CNC(=O)/C=C/c2ccccc2Cl)cc1,-12,7,5,-3,-4
CC(C)(C)c1ccc(C(=O)N2CCN(S(=O)(=O)c3ccc(Br)s3)CC2)cc1,-32*,6,46,-11,0
COc1ccc(NC(=O)C(OC(=O)CNC(=O)c2ccccc2)c2ccccc2)cc1Cl (centres undefined),12,3,/,3,/
O=C1CCc2cc(S(=O)(=O)Nc3ccccc3Cl)ccc2N1,-7,3,17,-2,5
Cc1ccc(C)c(CN2C(=O)C(=O)c3ccccc32)c1,-31*,-2,/,-2,-19
O=C(NC(=S)Nn1cnnc1)c1ccccc1Br,0,0,-3,-7,-3
CCc1[nH]nc2c1C1(CCN(C(=O)c3ccccc3)CC1)C(C#N)=C(N)O2,-8,1,-8,-2,1
